{"source": "ChEMBL document CHEMBL5308541", "about": "“MAIP: An Open-Source Tool to Enrich High-Throughput Screening Output and Identify Novel, Druglike Molecules with Antimalarial Activity” (ACS Med Chem Lett, 2023)", "note": "The whole screen tested about 150,000 compounds, of which about 540 (0.36%) showed an effect of 50% or more. This is one part of a sample in which strong results are shown more often than they occur."}
{"test_system": "Plasmodium falciparum", "experiment": "Primary screen in NF54 nanoGlo assay, in single point, at 2uM, 72h; a lower Z score goes with more inhibition", "format": "functional, Erythrocyte", "settings": "timepoint 72 hour", "units": {"% Inhibition": "%"}}
{"smiles": "CN1CCN(C2(CNc3ncc(F)c(N(C)C)n3)CCCCC2)CC1", "% Inhibition": 7, "Z score": -1.15}
{"smiles": "Cc1noc(-c2cccc(NC(=O)c3ccccc3-c3ncc(-c4ccccc4)o3)c2)n1", "% Inhibition": -8, "Z score": 1.16}
{"smiles": "CN1CCN(C[C@H]2CCCN(CC(C)(C)N3CCOCC3)C2)CC1", "% Inhibition": -20, "Z score": 3.47}
{"smiles": "Cc1cccc2c(-c3n[nH]c4ncnc(N)c34)c[nH]c12", "% Inhibition": -3, "Z score": 0.47}
{"smiles": "CC(C)CCC1CCCC1NCCCN1CCOCC1", "note": "(centres undefined)", "% Inhibition": 6, "Z score": -1.29}
{"smiles": "COc1ccc2nc3cc(Cl)ccc3c(O)c2c1", "% Inhibition": 65, "Z score": -9.86}
{"smiles": "COc1ccc2c(O)c(Br)c(C)nc2c1", "% Inhibition": 75, "Z score": -13.24}
{"smiles": "CNc1cc(C)nc2cc(OC)ccc12", "% Inhibition": -6, "Z score": 0.97}
{"smiles": "COCCN1CC[C@H](CN(C)c2ccnc3cc(Cl)ccc23)C1", "% Inhibition": 98, "Z score": -17}
{"smiles": "COCCN1CCC[C@@]2(CCN(c3ccnc4cc(Cl)ccc34)C2)C1", "% Inhibition": 99, "Z score": -17.32}
{"smiles": "CN1CCC[C@@H]1CCNc1ncnc2cccc(F)c12", "% Inhibition": 9, "Z score": -1.43}
{"smiles": "CCN(Cc1cnc(-c2ccccc2C)nc1)CC1CCN(C2CCN(C)CC2)CC1", "% Inhibition": -7, "Z score": 1.18}
{"smiles": "COc1ccc2[nH]c(CN(Cc3cccnc3)CC3CCN(C4CCCC4)CC3)c(C)c2c1", "% Inhibition": 1, "Z score": -0.23}
{"smiles": "CCN(Cc1[nH]c2ccc(Cl)cc2c1C)CC1CCN(C2CCN(C)CC2)CC1", "% Inhibition": 85, "Z score": -14.61}
{"smiles": "CCN(Cc1cc(F)ccc1-n1cccn1)CC1CCN(C2CCN(C)CC2)CC1", "% Inhibition": 16, "Z score": -2.76}
{"smiles": "CCN(Cc1cnn(-c2cccc(Cl)c2)c1)CC1CCN(C2CCN(C)CC2)CC1", "% Inhibition": 82, "Z score": -14.12}
{"smiles": "CCN(Cc1cccc(OC2CCCC2)c1)CC1CCN(C2CCN(C)CC2)CC1", "% Inhibition": 20, "Z score": -3.46}
{"smiles": "Fc1ccc2ncnc(NC3CCN(C[C@H]4CCOC4)CC3)c2c1", "% Inhibition": -10, "Z score": 2.15}
{"smiles": "CN(CCCn1ccnc1)c1ccnc2cc(Br)ccc12", "% Inhibition": 99, "Z score": -17.18}
{"smiles": "COc1cccc(-c2nc3cc(C#N)ccc3[nH]2)n1", "% Inhibition": 0, "Z score": 0.04}
{"smiles": "N#Cc1cccc(Cl)c1N1CCC(O)(CN)CC1", "% Inhibition": -3, "Z score": 0.43}
{"smiles": "NCC1(O)CCN(c2ccnc3cc(F)c(Cl)cc23)CC1", "% Inhibition": 95, "Z score": -20.37}
{"smiles": "O[C@@]1(c2c[nH]nn2)CCN(c2ccnc3cc(Cl)ccc23)C1", "% Inhibition": 44, "Z score": -6.63}
{"smiles": "Cn1c(NCc2ccc(N3N=C(c4ccccc4)C[C@H]3c3ccccc3)cc2)nc2ccccc21", "% Inhibition": -11, "Z score": 1.96}
{"smiles": "Cc1cnccc1N1CCCN(Cc2ccccc2OCCN2CCN(C)CC2)CC1", "% Inhibition": 96, "Z score": -19.05}
{"smiles": "CN1CCN(CCOc2ccccc2CN2CC3CCC(C2)NC3)CC1", "note": "(centres undefined)", "% Inhibition": -1, "Z score": 0.22}
{"smiles": "C[C@H]1CCCN(CCOc2ccccc2CN2CCN(c3cccnc3)CC2)C1", "% Inhibition": -2, "Z score": 0.3}
{"smiles": "O=C(NC[C@@H](CN1CCCC1)C1CC1)c1ccnn1CC(F)(F)F", "% Inhibition": -1, "Z score": 0.12}
{"smiles": "C[C@@H](CS(C)(=O)=O)N(C)c1ncnc2cccc(F)c12", "% Inhibition": 6, "Z score": -1.06}
{"smiles": "C[C@H]1CCCN(CCNC(=O)c2ccc(-c3ccc4c(=O)[nH]ccc4c3)cc2)C1", "% Inhibition": 67, "Z score": -11.64}
{"smiles": "CN1CCC(N2CCC(CN(CCCn3cccn3)Cc3ccncc3)CC2)CC1", "% Inhibition": -6, "Z score": 0.97}
{"smiles": "Clc1ccc2[nH]c3c(c2c1)CCCC3NC1CCN(C2CCOC2)CC1", "note": "(centres undefined)", "% Inhibition": 83, "Z score": -16.55}
{"smiles": "Cc1ccc2[nH]c3c(c2c1)CCCC3NC1CC2CCC1O2", "note": "(centres undefined)", "% Inhibition": -7, "Z score": 1.25}
{"smiles": "Cn1ncc(C(F)(F)F)c1CN[C@H]1CCCc2c1[nH]c1ccc(Cl)cc21", "% Inhibition": -15, "Z score": 2.6}
{"smiles": "CN1CCC[C@@H](CNc2ccnc3ccncc23)[C@@H]1c1ccnn1C", "% Inhibition": 10, "Z score": -1.79}
{"smiles": "COCCCN1CCC(Nc2ncnc3cc(C)c(C)cc23)CC1", "% Inhibition": 96, "Z score": -16.62}
{"smiles": "COCCN1CCC(Nc2nccnc2NC2CCN(CCOC)CC2)CC1", "% Inhibition": 1, "Z score": -0.15}
{"smiles": "COCCN1CCC(Nc2ncnc3c(C)cccc23)CC1", "% Inhibition": 4, "Z score": -0.91}
{"smiles": "COc1ccc(Nc2ncc(CN(C)CCn3ccnc3)s2)cc1", "% Inhibition": 1, "Z score": -0.26}
{"smiles": "COCCN1CC[C@H](CNC2CCN(c3ncc4ccc(F)cc4n3)CC2)C1", "% Inhibition": 58, "Z score": -10.01}
{"smiles": "CCc1cc(NC2CCN(CC(F)F)CC2)nc(-c2ccncc2)n1", "% Inhibition": 4, "Z score": -0.75}
{"smiles": "CCc1cc(Nc2ccc(N3CCOCC3)nc2)nc(-c2ccncc2)n1", "% Inhibition": 56, "Z score": -9.65}
